From PubChem BioAssay come the findings set out here.

Assay [1] concerns the target Albumin (Bos taurus) (UniProt P02769). Nature of the assay: bovine serum albumin binders on microarray, profiling panel, artefact control for SMM control protein annotation, biochemical, small-molecule microarray, Alexa647 label, 635/667 nm fluorescence (AID 1118).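 Further: score merges 667 nm emission intensity and signal-to-noise per printed compound spot.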 The note with it: BSA-A647 binding, fluorescence 635 nm, higher = more signal.
Assay [2] can be described thus: small-molecule microarray binders of probe aXIP, primary screen, biochemical, NeuroSMM set, 635/667 nm fluorescence (AID 1119).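 Further: probe is the protein aXip251-270 applied at 1 µg/mL to compound-printed slides; binding of probe to printed compounds measured as 667 nm fluorescence plus signal to noise.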 The note with it: higher = more signal, called active from +8 up or from −8 down.
Assay [3] in a line: small-molecule binders of probe aNOTCH3, primary screen, biochemical, small-molecule microarray, 635/667 nm fluorescence (AID 1120).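 Further: probe is a biotin-tagged antibody raised against NOTCH3 rather than NOTCH3 protein; score merges spot fluorescence near 667 nm with spot signal to noise.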 The note with it: higher = more signal.
Assay [4] is described as follows: small-molecule binders of probe aNOTCH2, primary screen, biochemical, small-molecule microarray, 635/667 nm fluorescence (AID 1121).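 Further: score merges feature fluorescence read at 667 nm with its signal to noise.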 The note with it: higher = more signal.
In assay [5] the target is Carbonic anhydrase 2 (Homo sapiens) (UniProt P00918). Nature of the assay: CAII small-molecule binders, profiling panel, biochemical, small-molecule microarray, Alexa647-labelled CAII (AID 1122). The note with it: CAII-A647 binding fluorescence, higher = more signal.
A short description of assay [6]: COS7 lysate on small-molecule microarray, probe aHis, 635 nm (AID 1123).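 Further: z-score combines 667nm fluorescence intensity with signal-to-noise per printed compound spot.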 The note with it: COS7 cell lysate, fluorescence, higher = more signal.
Assay [7] can be described thus: compound binding in COS7 lysate, probe aLAP1, primary screen, cell lysate, small-molecule microarray (AID 1124).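 Further: lysate comes from COS7 cells expressing LAP1 and is applied at 0.3 µg/mL; score merges spot fluorescence near 667 nm with signal-to-noise over triplicate slides.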 The following applies: probe aLAP1, fluorescence, higher = more signal.
In assay [8] the test system is Sam68 (KHDRBS1). Nature of the assay: Sam68 small-molecule binders, primary screen, biochemical, small-molecule microarray, 635 nm fluorescence (AID 1125).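 Further: score merges 667 nm channel intensity with signal to noise over triplicate slides.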 The note with it: small-molecule microarray binding, higher = more signal.
The subject of assay [9] is Chordin-like protein 2 (CHRDL2). Nature of the assay: CHRDL2 small-molecule binders, primary screen, biochemical, small-molecule microarray, 635 nm fluorescence (AID 1126).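 Further: printed compound slides probed with Chrdl2 protein at 4 µg/mL for 1 h at 4 C; score merges 667 nm emission intensity with signal to noise over three replicate slides.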 The note with it: small-molecule microarray binding, fluorescence 635 nm; higher = more signal.
Assay [10] deals with Concanavalin-A (Canavalia ensiformis) (UniProt P02866). Nature of the assay: ConA small-molecule binders, primary screen, artefact control for SMM control protein annotation, biochemical, small-molecule microarray, Alexa647 label, 635 nm (AID 1127).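 Further: z combines 667 nm emission intensity with signal-to-noise across three replicate slides.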 The following applies: ConA-A647 binding fluorescence, higher = more signal.
Sequence of Concanavalin-A (Canavalia ensiformis) (P02866 whole entry, looked up): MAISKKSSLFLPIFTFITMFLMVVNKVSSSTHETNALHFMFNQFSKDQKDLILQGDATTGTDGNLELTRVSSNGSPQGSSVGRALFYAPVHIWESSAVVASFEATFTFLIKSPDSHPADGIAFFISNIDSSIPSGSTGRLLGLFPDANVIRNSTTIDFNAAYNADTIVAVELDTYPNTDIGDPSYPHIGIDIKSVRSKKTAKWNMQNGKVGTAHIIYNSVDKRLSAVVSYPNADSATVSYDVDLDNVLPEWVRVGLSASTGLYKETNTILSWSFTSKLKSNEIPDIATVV
A short description of assay [11]: anti-His antibody binders, primary screen, artefact control for SMM control protein annotation, biochemical, small-molecule microarray, 635 nm fluorescence (AID 1128).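 Further: score merges feature fluorescence with signal-to-noise for each printed compound spot.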 The following applies: anti-His Alexa647 antibody binding, higher = more signal.
Assay [12] concerns Human papillomavirus type 1a E7 protein (residues 1-88). Nature of the assay: HPV1a E7 small-molecule binders, primary screen, biochemical, small-molecule microarray, residues 1-88, 635 nm (AID 1129). The note with it: small-molecule microarray binding, fluorescence 635 nm; higher = more signal.
Assay [13] concerns the target Focal adhesion kinase 1 (Homo sapiens) (UniProt Q05397). Nature of the assay: small-molecule microarray binders of FAK, primary screen, biochemical, 635/667 nm fluorescence, BSA, DTT (AID 1130).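 Further: composite of spot emission at 667 nm and signal to noise over triplicate slides.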 The following applies: PTK2 binding, 635 nm fluorescence, higher = more signal.
In assay [14] the test system is Fibrinogen (Alexa647-labelled). Nature of the assay: fibrinogen binders on compound microarrays, profiling panel, artefact control for SMM control-protein annotation, biochemical, small-molecule microarray, 635/667 nm fluorescence (AID 1131).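 Further: z-score merges 667 nm fluorescence with per-spot signal-to-noise over triplicate slides.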 The note with it: fibrinogen-A647 binding fluorescence, higher = more signal.
Assay [15] addresses Follistatin (Homo sapiens) (UniProt P19883). Nature of the assay: follistatin binders on small-molecule microarrays, primary screen, biochemical, small-molecule microarray, 635/667 nm fluorescence (AID 1132). The following applies: FST binding, 635 nm fluorescence, higher = more signal.
Assay [16] concerns the target Fibroblast growth factor 2 (Homo sapiens) (UniProt P09038). Nature of the assay: FGF2 binders on small-molecule microarrays, primary screen, biochemical, small-molecule microarray, 635/667 nm fluorescence (AID 1133). The note with it: small-molecule microarray binding, FGF2, fluorescence 635/667; higher = more signal.
Assay [17] in a line: mitochondrial membrane potential change in A549 cells, profiling panel, cell-based, JC-1 fluorescence, basal, 24 h, 100 nL (AID 1138).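 Further: A549 lung adenocarcinoma cells under basal conditions with no added stimulus; test concentration not given here.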 The following applies: higher = more signal.
The subject of assay [18] is Lefty1. Nature of the assay: Lefty1 binders on small-molecule microarrays, primary screen, biochemical, small-molecule microarray, 635/667 nm fluorescence (AID 1139). The following applies: small-molecule microarray binding, fluorescence 635/667; higher = more signal.
The subject of assay [19] is wheat germ agglutinin (Triticum aestivum), Alexa647-labelled. Nature of the assay: wheat germ agglutinin binders on compound microarrays, profiling panel, artefact control for SMM control-protein annotation, biochemical, small-molecule microarray, 635/667 nm fluorescence (AID 1140).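 Further: score merges 667 nm feature emission with signal to noise over triplicate slides.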 The following applies: WGA-A647 binding, 635 nm fluorescence, higher = more signal.
For assay [20], the target named is Luciferin 4-monooxygenase (Photinus pyralis) (UniProt P08659). Nature of the assay: firefly luciferase enzyme inhibitors, primary screen, biochemical, luminescence, purified enzyme, 2006 set (AID 1141).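 Further: cell-free assay with purified firefly luciferase at 100 ng per well in PBS; test concentration not given here.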 The following applies: SteadyGlo luminescence, 30 min, higher = more signal, called active from +8 up or from −8 down.
Sequence of Luciferin 4-monooxygenase (Photinus pyralis) (P08659 whole entry, looked up): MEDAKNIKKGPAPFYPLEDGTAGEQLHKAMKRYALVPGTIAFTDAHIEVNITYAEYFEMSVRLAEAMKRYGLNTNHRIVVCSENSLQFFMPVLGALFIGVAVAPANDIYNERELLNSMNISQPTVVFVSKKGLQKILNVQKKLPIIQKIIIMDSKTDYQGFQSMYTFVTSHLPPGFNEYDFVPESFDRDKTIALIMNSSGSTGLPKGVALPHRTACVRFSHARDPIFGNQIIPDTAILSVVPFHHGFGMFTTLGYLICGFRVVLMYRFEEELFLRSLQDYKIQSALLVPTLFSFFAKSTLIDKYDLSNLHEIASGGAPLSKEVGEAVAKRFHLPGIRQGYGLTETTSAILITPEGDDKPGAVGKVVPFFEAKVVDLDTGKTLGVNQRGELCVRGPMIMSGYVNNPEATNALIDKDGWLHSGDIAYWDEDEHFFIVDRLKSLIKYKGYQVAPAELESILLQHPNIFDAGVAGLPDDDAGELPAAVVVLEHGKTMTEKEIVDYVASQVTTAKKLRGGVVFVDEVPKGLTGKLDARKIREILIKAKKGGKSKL

Active and inactive are the calls of the source.

Sequence of Albumin (Bos taurus) (P02769 whole entry, looked up): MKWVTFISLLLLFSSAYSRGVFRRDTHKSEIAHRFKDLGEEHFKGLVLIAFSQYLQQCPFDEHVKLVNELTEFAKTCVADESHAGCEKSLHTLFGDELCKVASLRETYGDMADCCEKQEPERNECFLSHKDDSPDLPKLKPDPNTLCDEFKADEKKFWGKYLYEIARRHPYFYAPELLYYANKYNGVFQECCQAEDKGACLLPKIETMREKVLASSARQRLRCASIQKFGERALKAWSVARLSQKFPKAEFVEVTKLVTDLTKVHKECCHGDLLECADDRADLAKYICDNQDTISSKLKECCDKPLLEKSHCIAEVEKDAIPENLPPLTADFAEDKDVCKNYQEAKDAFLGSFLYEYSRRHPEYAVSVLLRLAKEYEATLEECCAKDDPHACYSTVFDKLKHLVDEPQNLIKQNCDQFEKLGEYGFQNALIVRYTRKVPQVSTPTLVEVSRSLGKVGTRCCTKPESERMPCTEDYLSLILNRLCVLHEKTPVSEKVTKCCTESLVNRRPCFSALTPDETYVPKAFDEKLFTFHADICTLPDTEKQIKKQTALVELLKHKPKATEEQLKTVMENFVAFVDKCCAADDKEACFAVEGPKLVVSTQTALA
Sequence of Fibroblast growth factor 2 (Homo sapiens) (P09038 whole entry, looked up): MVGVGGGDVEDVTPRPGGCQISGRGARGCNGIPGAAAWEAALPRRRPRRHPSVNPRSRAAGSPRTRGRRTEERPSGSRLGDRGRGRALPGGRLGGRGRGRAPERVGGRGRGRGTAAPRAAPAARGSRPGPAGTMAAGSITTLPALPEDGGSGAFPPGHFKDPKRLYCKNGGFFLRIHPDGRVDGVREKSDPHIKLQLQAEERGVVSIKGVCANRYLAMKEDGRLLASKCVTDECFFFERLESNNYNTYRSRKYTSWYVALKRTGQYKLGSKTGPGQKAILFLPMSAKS
Sequence of Follistatin (Homo sapiens) (P19883 whole entry, looked up): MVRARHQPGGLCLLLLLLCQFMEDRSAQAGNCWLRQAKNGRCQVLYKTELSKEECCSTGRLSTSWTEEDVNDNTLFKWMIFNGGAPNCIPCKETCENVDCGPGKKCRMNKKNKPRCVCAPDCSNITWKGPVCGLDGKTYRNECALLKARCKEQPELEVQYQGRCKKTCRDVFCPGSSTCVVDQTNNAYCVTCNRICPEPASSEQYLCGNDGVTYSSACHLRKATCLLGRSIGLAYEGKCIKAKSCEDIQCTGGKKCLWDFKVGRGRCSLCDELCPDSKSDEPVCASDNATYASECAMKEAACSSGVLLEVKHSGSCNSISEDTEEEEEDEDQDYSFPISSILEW
Sequence of Focal adhesion kinase 1 (Homo sapiens) (Q05397 whole entry, looked up): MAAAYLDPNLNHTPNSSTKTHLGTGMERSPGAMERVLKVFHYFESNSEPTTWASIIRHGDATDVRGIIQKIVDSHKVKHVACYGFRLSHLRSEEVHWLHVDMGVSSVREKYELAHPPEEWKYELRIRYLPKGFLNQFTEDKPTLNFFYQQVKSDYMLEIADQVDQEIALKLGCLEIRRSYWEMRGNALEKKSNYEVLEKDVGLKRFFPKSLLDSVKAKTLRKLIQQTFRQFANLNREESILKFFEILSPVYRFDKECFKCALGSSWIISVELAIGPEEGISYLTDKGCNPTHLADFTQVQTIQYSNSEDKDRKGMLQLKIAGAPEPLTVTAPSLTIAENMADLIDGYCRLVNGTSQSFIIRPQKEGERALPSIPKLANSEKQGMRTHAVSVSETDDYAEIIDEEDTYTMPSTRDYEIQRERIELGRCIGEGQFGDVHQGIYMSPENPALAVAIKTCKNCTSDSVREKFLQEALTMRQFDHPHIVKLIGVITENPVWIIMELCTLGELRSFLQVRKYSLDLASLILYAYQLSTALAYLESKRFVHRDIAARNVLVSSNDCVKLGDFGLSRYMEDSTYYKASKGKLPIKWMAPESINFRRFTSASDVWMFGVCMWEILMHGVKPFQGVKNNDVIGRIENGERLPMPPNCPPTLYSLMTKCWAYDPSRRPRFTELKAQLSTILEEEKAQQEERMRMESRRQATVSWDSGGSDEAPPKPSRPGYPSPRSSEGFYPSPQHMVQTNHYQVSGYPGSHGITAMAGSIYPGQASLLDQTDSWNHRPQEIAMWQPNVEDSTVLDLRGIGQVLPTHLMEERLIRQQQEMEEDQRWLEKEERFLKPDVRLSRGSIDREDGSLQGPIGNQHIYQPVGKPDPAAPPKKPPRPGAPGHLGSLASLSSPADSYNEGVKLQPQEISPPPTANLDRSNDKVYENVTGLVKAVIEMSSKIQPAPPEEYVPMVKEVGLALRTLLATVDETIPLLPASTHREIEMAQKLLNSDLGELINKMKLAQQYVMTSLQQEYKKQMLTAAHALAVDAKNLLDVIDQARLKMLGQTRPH

Regarding `O=C(CS)NCCCCCNC(=O)[C@H]1C[C@H]2C(=O)NCC(=O)N2[C@H]1c1cccc(OCCO)c1`, the composite z-score in assay [1] was -0.221; in assay [3], -0.249; in assay [4], -0.164; in [5], 0.728; in [6] it was 0.0504; in assay [7], -0.442. Further, the composite z-score in assay [8] is -0.956; in [9] it was 0.577; in [10], 0.687; in [11] it was -0.0298; in [12], -0.864; in assay [13], 0.319. Further, the composite z-score was 0.0186 in [14]; 0.952 in assay [15]; 0.399 in assay [16]; -0.0561 in assay [18]; -0.347 in assay [19]. For the same compound, the composite Z-score in assay [2] was -0.269 (inactive). The z-score is -0.0613 in [17] and 0.76 (inactive) in assay [20].
For the compound `C[N+](C)(C)CCCC[C@@H]1NC(=O)[C@@H]2C[C@H](C(=O)NCCCCCCNC(=O)CS)[C@H](c3ccc(O)cc3)N2C1=O`, the composite z-score in [1] was 0.303; in assay [3], -0.443; in assay [4], -0.115; in [5], 0.82; in assay [6] it was 0.443; in assay [7], 0.596. Moreover, the composite z-score was -0.731 in assay [8]; -0.377 in assay [9]; 0.871 in assay [10]; 0.271 in assay [11]; -0.982 in assay [12]; -0.531 in assay [13]. Further, the composite z-score in assay [14] is -0.33; in assay [15] it was 0.0054; in assay [16], -0.117; in assay [18], -0.237; in assay [19], -0.341. In addition, the composite Z-score in assay [2] is 0.0896 (inactive). Moreover, the values for the z-score in assay [17] and in assay [20] were -0.122 and 0.182 (inactive), respectively.
As to `COCCOC(=O)N1C(=O)[C@@]2(c3cc(C#Cc4ccc(OC)cc4)ccc31)[C@H](c1ccc(O)cc1)N1[C@H](c3ccccc3)[C@H](c3ccccc3)OC(=O)[C@H]1[C@@H]2C(=O)Nc1nc2ccccc2s1`, the composite z-score in assay [1] is 0.576; in assay [3] it was -0.0299; in assay [4], -0.124; in [5] it was 0.537; in assay [6], 1.54; in assay [7], -0.0159. In addition, the composite z-score was 1.3 in assay [8]; 0.0727 in assay [9]; 1.16 in assay [10]; 0.513 in assay [11]; 1.19 in assay [12]; -0.0177 in assay [13]. Besides, the composite z-score in assay [14] was 0.939; in assay [15] it was 1.26; in assay [16] it was 0.499; in assay [18], 0.617; in assay [19], 0.649. The composite Z-score in assay [2] was 0.303 (inactive). Further, the figures for the z-score in [17] and in [20] were -2.06 and -0.894 (inactive), respectively.
Consider `C=CCN1Cc2ccccc2[C@@H]2OC(c3ccc(OCCCO)cc3)=N[C@]2(CCS(=O)(=O)c2ccccc2)C1=O`, for which the composite z-score in [1] was -0.292; in assay [3], 0.233; in assay [4], -0.0664; in [5], 0.254; in assay [6] it was 2.96; in [7] it was 0.725. The composite z-score in assay [8] is 1.3; in assay [9] it was 1.03; in [10], 1.21; in assay [11], 1.56; in assay [12] it was 1.2; in assay [13], 0.772. For the same compound, the composite z-score is 0.811 in assay [14]; 1.4 in [15]; 1.78 in assay [16]; 0.602 in [18]; 0.393 in assay [19]. Besides, the composite Z-score in assay [2] was 0.187 (inactive). Moreover, the z-score in [17] is 1.37; in assay [20] it was -2.38 (inactive).
With `C#CCOc1ccc(C[C@@H](C(=O)OC)N(CC#C)[C@@H](/C=C/C2CC2)[C@H](O)Cc2ccccc2)cc1`, the composite z-score was -0.485 in [1]; -0.19 in [3]; -0.208 in [4]; 0.0591 in assay [5]; -0.148 in assay [6]; 0.286 in [7]. The composite z-score in assay [8] is -0.51; in [9], 0.212; in [10], -0.557; in assay [11] it was 0.135; in [12], -0.438; in assay [13], 0.0472. The composite z-score is -0.651 in assay [14]; 0.24 in assay [15]; -0.768 in assay [16]; 0.22 in assay [18]; -1.34 in [19]. Moreover, in assay [2], the composite Z-score was -0.423 (inactive). Also, the z-score in assay [17] was 2.32; in assay [20], -0.497 (inactive).
For the compound `COc1ccc(C(=O)Nc2cccc(CN3C(=O)[C@]4(O[C@H](CCn5cc(CCO)nn5)[C@@H]([Si](C)(C)c5ccc(OC)cc5)[C@@H]4C)c4ccccc43)c2)cc1`, the composite z-score in assay [1] was 0.196; in [3], 0.0066; in assay [4], -0.0142; in [5] it was 0.43; in assay [6], 0.98; in assay [7] it was -0.0719. For the same compound, the composite z-score in [8] is 1.1; in assay [9], 0.306; in assay [10] it was 0.692; in assay [11], -0.0471; in assay [12], 1.09; in assay [13], 0.258. For the same compound, the composite z-score turned out to be 0.757 in assay [14]; 1.29 in [15]; 0.188 in assay [16]; 0.834 in [18]; 0.351 in [19]. The composite Z-score in [2] is 0.165 (inactive). Further, the z-score in [17] is -1.11; in [20], -0.1 (inactive).
With `COCCOC(=O)N1C(=O)[C@@]2(c3ccccc31)[C@H](C(=O)N1CCCCCCC1)[C@H]1C(=O)O[C@H](c3ccccc3)[C@H](c3ccccc3)N1[C@@H]2c1ccc(OCCO)cc1`, the composite z-score in assay [1] turned out to be 0.445; in assay [3], 2.33; in assay [4], 1.21; in assay [5], 1.09; in [6], 5.19; in assay [7], 1.31. In addition, the composite z-score was 1.32 in assay [8]; 1.68 in [9]; 1.28 in assay [10]; 3.77 in [11]; 1.35 in assay [12]; 4.71 in assay [13]. The composite z-score in [14] was 1.04; in assay [15], 1.58; in assay [16] it was 1.88; in assay [18], 1.91; in assay [19] it was 1.74. The composite Z-score in assay [2] was 10.1 (active). For the same compound, the results for the z-score in assay [17] and in [20] were -1.35 and -0.255 (inactive), respectively.
As to `C=C(CCCC)/C(=C/C[C@H](OC(C)=O)c1ccccc1OCCO)c1cnc2ccccc2c1`, the composite z-score in assay [1] is 0.553; in [3], -0.12; in [4], -0.173; in assay [5], 0.5; in assay [6], 0.376; in [7], 0.0282. Besides, the composite z-score in assay [8] is 0.8; in assay [9], 0.77; in assay [10], 0.706; in assay [11], 0.528; in assay [12] it was 0.545; in [13] it was -0.0464. Besides, the composite z-score in assay [14] was -0.128; in assay [15] it was 0.891; in assay [16] it was 0.481; in [18] it was 0.861; in [19] it was 0.664. Moreover, the composite Z-score in [2] is 0.282 (inactive). Moreover, the z-score is 1.76 in [17] and -0.895 (inactive) in assay [20].
